Reference: PubChem BioAssay
The source made the active and inactive calls. Unless noted, no rule for the calls is given here.

Assays:
[1] = test system: Wnt5a (protein binding on small-molecule microarray); experiment: small molecules binding Wnt5a protein – biophysical, small-molecule microarray, 635/667 nm fluorescence, primary screen (AID 1142); details: 635 nm fluorescence, higher = more signal;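 also: fluorescence read at 667 nm with signal to noise per printed feature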
[2] = ATP-based viability of Huh7 replicon cells – cell-based, CellTiter-Glo luminescence, basal, 48 h, cytotoxicity control for HCV replication inhibitor project, primary screen (AID 1143); details: higher = more signal, called active from +8 up or from −8 down;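 also: Huh7 hepatoma cells carrying a hepatitis C replication reporter with no stimulus; test concentration not given here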
[3] = Pseudomonas biofilm growth suppression – PAO1 strain, BacTiter-Glo luminescence, LB-PBS, primary screen (AID 1144); details: P. aeruginosa PAO1 biofilm, 12 h, higher = more signal
[4] = basal CRE-LacZ reporter activity in PC12 – cell-based, unstimulated, primary screen (AID 1145); details: no forskolin, luminescence, 4.5 h, higher = more signal, called active from +8 up or from −8 down
[5] = forskolin-driven CRE-LacZ activity in PC12 – cell-based, CRE-LacZ reporter, forskolin-stimulated, primary screen (AID 1146); details: luminescence, 4.5 h, higher = more signal, called active from +8 up or from −8 down;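 also: PC12 cells with 6xCRE LacZ reporter stimulated by forskolin 10 µM; beta-galactosidase reporter signal reflecting CREB driven transcription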
[6] = target: Streptavidin (Streptomyces avidinii) (UniProt P22629); experiment: compounds binding control protein streptavidin – biophysical, small-molecule microarray, 635/667 nm fluorescence, artefact control for SMM compound annotation, primary screen (AID 1147); details: higher = more signal;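 also: signal reflects streptavidin binding to arrayed compounds as a control protein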
[7] = probe aInhba binding on compound microarray – biochemical, small-molecule microarray, 635/667 nm fluorescence, primary screen (AID 1148); details: higher = more signal;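 also: score merges 667nm spot fluorescence with signal-to-noise for antibody binding to printed compounds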
Torsin-1A (Homo sapiens) [8] = target: Torsin-1A (Homo sapiens) (UniProt O14656); experiment: TOR1A wild-type binding on microarray – cell lysate, small-molecule microarray, lysate, 635/667 nm, primary screen (AID 1149); details: COS7 hTOR1A-WT lysate, 635 nm fluorescence, higher = more signal
Torsin-1A (Homo sapiens) [9] = target: Torsin-1A (Homo sapiens) (UniProt O14656); experiment: torsin A mutant lysate binding on microarrays – cell lysate, small-molecule microarray, COS7 lysate, 635/667 nm fluorescence, primary screen (AID 1150); details: COS7 hTOR1A mutant lysate, 635 nm fluorescence, higher = more signal;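 also: score pools 667 nm emission and signal to noise measuring lysate protein binding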
[10] = test system: Sonic hedgehog protein (Shh); experiment: Sonic hedgehog microarray binding compounds – biochemical, small-molecule microarray, 635/667 nm fluorescence, primary screen (AID 1151); details: 635 nm fluorescence, higher = more signal;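 also: Shh protein binding to compounds spotted on small-molecule microarray slides; score combines spot fluorescence intensity with signal-to-noise across triplicate slides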

Chain of Torsin-1A (Homo sapiens) (O14656 whole entry, looked up): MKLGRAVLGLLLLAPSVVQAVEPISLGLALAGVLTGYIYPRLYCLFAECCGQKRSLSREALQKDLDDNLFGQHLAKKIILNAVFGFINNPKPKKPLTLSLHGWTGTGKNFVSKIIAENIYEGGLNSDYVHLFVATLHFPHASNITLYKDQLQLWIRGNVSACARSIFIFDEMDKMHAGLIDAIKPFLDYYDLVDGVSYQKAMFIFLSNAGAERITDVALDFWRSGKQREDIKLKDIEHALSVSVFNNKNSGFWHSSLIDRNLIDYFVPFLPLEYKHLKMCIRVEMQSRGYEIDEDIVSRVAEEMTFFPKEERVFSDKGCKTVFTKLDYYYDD
Chain of Streptavidin (Streptomyces avidinii) (P22629 whole entry, looked up): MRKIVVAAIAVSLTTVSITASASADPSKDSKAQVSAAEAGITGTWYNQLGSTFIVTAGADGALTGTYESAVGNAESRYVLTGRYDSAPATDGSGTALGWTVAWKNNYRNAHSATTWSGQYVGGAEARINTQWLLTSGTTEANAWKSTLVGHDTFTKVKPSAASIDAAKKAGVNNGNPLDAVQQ

SMILES	composite z-score [1]	z-score [2]	z-score [3]	z-score [4]	z-score [5]	composite z-score [6]	composite z-score [7]	composite z-score (Torsin-1A (Homo sapiens) [8])	composite z-score (Torsin-1A (Homo sapiens) [9])	composite z-score [10]
CCOC(=O)C[C@H]1[C@H](OC(=O)Cc2ccc3c(c2)OCO3)[C@@H](NC(=O)c2ccc(-c3ccccc3)cc2)c2cc(OCCCO)ccc2N1C(=O)c1ccc2ccccc2n1	0.317	-4.97 (inactive)	-0.157 (inactive)	4.93 (inactive)	-0.87 (inactive)	1.41	-0.231	-0.184	0.438	0.0508
O=C1NC(=O)C2C1C=CC(C(O)C(c1ccccc1)c1ccccc1)N2Nc1ccc(Cl)cc1Cl (stereo not given)	0.223	-1.78 (inactive)	-0.548 (inactive)	-0.14 (inactive)	0.253 (inactive)	1.23	0.102	-0.614	-0.0412	-0.566
C=C(/C(=C/C[C@@H](OC(C)=O)c1ccc(OCCO)cc1)c1cnc2ccccc2c1)C(C)C	0.0701	-1.07 (inactive)	-0.25 (inactive)	0.681 (inactive)	-0.45 (inactive)	0.376	-0.084	-0.969	0.576	1.67
COC(=O)c1c(CC[C@@H](CO)NC(=O)N[C@H](Cn2cc(Cc3ccccc3)nn2)C(C)C)oc(C(C)=O)c1C(=O)OC	0.367	-2.8 (inactive)	-0.973 (inactive)	0.904 (inactive)	-1.21 (inactive)	-0.166	-0.0759	-0.372	0.882	2.1
CC(CO)N1C(=O)[C@@H]2C3C(=O)OCCC/C=C\[C@H]3OC23C=CCN(c2ccc4ccccc4c2)C(=O)[C@@H]13 (stereo not given in full)	-0.632	0.645 (inactive)	-1.02 (inactive)	-0.0737 (inactive)	0.156 (inactive)	-0.342	-0.0719	-1.72	-1.03	-0.256
[N-]=[N+]=NCc1ccccc1C[C@@]1(C(=O)NCC(O)CO)N=C(c2ccc(OCCCO)cc2)O[C@@H]1c1ccccc1N=[N+]=[N-] (stereo not given in full)	0.63	-3.67 (inactive)	-0.68 (inactive)	0.209 (inactive)	-1.57 (inactive)	1.89	0.475	0.73	1.07	-0.762
O=C1c2ccccc2[C@](Cc2ccccc2I)(C(=O)NC2CC2)[C@H](c2ccc(CO)cc2)N1Cc1ccccc1	0.384	-2.11 (inactive)	-1.02 (inactive)	-0.179 (inactive)	0.0053 (inactive)	-0.248	0.0633	0.189	0.7	0.192
C=CCNC(=O)[C@H]1[C@@H]2C(=O)O[C@@H](c3ccccc3)[C@@H](c3ccccc3)N2[C@@H](c2ccc(OCCO)cc2)[C@]12C(=O)Nc1ccc(C#CC3=CCCCC3)cc12	0.722	-4.45 (inactive)	0.334 (inactive)	0.775 (inactive)	-0.267 (inactive)	0.376	-0.0136	0.127	0.578	1.54
CC(C)c1ccc(NN2C(C(O)C(c3ccccc3)c3ccccc3)C=CC3C(=O)N(c4ccccc4)C(=O)C32)cc1 (stereo not given)	0.359	-0.29 (inactive)	-0.281 (inactive)	-0.322 (inactive)	1.3 (inactive)	1.3	0.246	0.792	0.936	-0.0266
CC(C)OC(=O)C=C1C[C@@H](c2ccccc2C(F)(F)F)O[C@@H](c2ccccc2C(F)(F)F)O1	0.0503	-4.32 (inactive)	-0.0124 (inactive)	0.0798 (inactive)	1.22 (inactive)	0.215	-0.176	0.217	0.202	0.245
COCCOC(=O)N1C(=O)[C@@]2(c3cc(C#CCCO)ccc31)[C@H](c1ccc(OCCO)cc1)N1[C@H](c3ccccc3)[C@H](c3ccccc3)OC(=O)[C@H]1[C@@H]2C(=O)N1CCN(c2ncccn2)CC1	-0.0738	-0.361 (inactive)	0.97 (inactive)	0.334 (inactive)	0.653 (inactive)	0.782	0.0947	0.546	0.28	1.43
COC(=O)[C@@]1(Cc2ccccc2)[C@H]2c3cc(C(=O)N(C)C)n(CCSCCO)c3C[C@H]2CN1C(=O)c1ccccc1	0.197	-0.432 (inactive)	0.33 (inactive)	0.397 (inactive)	0.695 (inactive)	0.357	-0.0589	-0.0487	0.796	-0.931
COC(=O)C(CC#Cc1ccc2c(c1)[C@]1(C(=O)N2)[C@H](C(=O)O)[C@H]2C(=O)O[C@H](c3ccccc3)[C@H](c3ccccc3)N2[C@@H]1c1ccc(O)cc1)C(=O)OC	-0.265	0.674 (inactive)	-0.208 (inactive)	-0.467 (inactive)	-0.686 (inactive)	-0.641	-0.0405	-0.21	0.446	-0.613
CCCCc1cn(C[C@H](Cc2ccccc2)NC(=O)N[C@H](CO)CCc2oc(C(C)=O)c(C(=O)OC)c2C(=O)OC)nn1	0.276	-2.8 (inactive)	-1.09 (inactive)	1.02 (inactive)	0.549 (inactive)	0.881	-0.0448	0.992	0.454	1.99
COc1ccc([Si](C)(C)[C@H]2[C@H](CCO)O[C@@]3(C(=O)N(Cc4ccc(N5C(=O)COc6ccccc65)cc4)c4ccccc43)[C@@H]2C)cc1	-0.516	-6.62 (inactive)	-1.32 (inactive)	-0.766 (inactive)	-0.706 (inactive)	-0.314	-0.128	-1.06	-0.89	-0.15
CN1C(=O)C2C=CC(C(O)Cc3ccccc3)N(Nc3ccccc3)C2C1=O (stereo not given)	-0.0943	0.329 (inactive)	-1.16 (inactive)	0.626 (inactive)	0.0426 (inactive)	0.996	0.0622	0.279	0.444	-0.52
CC(=O)n1cc(C(O)C2C=CC3C(=O)N(C)C(=O)C3N2Nc2ccccc2)c2ccccc21 (stereo not given)	0.19	1.08 (inactive)	-0.114 (inactive)	0.0569 (inactive)	-0.172 (inactive)	1.13	0.246	0.383	0.606	1.04
O=C(NCc1ccccc1)[C@@]1(CCS(=O)(=O)c2ccccc2)N=C(c2ccc(OCCCO)cc2)O[C@H]1c1ccccc1	0.794	-2.09 (inactive)	-0.847 (inactive)	-0.435 (inactive)	-0.516 (inactive)	1.8	0.212	1.35	1.16	-0.756
Cc1ccc(C(C)CC(O)C2C=CC3C(=O)N(C)C(=O)C3N2NC(=O)OC(C)(C)C)o1 (stereo not given)	0.376	0.963 (inactive)	0.399 (inactive)	0.0569 (inactive)	-0.0179 (inactive)	1.22	0.4	0.204	1.05	0.245
C=CC[C@]1(C(=O)NCCCOC)N=C(c2ccc(OCCCO)cc2)O[C@H]1c1ccccc1N=[N+]=[N-]	0.485	-2.57 (inactive)	-0.742 (inactive)	2.14 (inactive)	-1.5 (inactive)	1.39	0.611	0.0108	0.878	-0.477
O=C(NCc1ccc(F)cc1)[C@H]1C[C@H]2C(=O)N[C@@H](Cc3ccccc3)C(=O)N2[C@H]1c1ccc(O)cc1	-0.0011	-0.411 (inactive)	0.506 (inactive)	-0.801 (inactive)	-0.887 (inactive)	-0.507	-0.206	1.08	1.37	1.1
COc1cc2c(cc1OC)CN(C(=O)[C@H]1[C@@H]3C(=O)O[C@@H](c4ccccc4)[C@@H](c4ccccc4)N3[C@@H](c3ccc(O)cc3)[C@]13C(=O)Nc1ccc(C#CCNC(N)=O)cc13)CC2	0.438	-0.431 (inactive)	-1.68 (inactive)	-1.01 (inactive)	-0.638 (inactive)	-0.283	0.0357	0.437	0.0805	0.74
COc1cc2c(cc1O)C=[N+](Cc1cccc(OC(F)(F)F)c1)CC2	-0.141	-2.11 (inactive)	-0.28 (inactive)	-0.401 (inactive)	-0.583 (inactive)	-0.535	-0.127	0.955	0.284	-0.0245
COC(=O)[C@@]1(Cc2ccc(OC)cc2)[C@H]2c3cc(C(=O)N4CCCC4)n(Cc4ccccc4)c3C[C@H]2CN1C(=O)c1ccccc1	2.34	-2.68 (inactive)	0.888 (inactive)	0.194 (inactive)	-0.754 (inactive)	2.04	1.76	-0.0218	0.107	-0.442
Cc1ccc(S[C@]2(C(=O)NC3CC3)CC(=O)N(C3Cc4ccccc4C3)[C@@H]2c2ccc(CO)cc2)cc1	-0.0244	-1.6 (inactive)	-0.401 (inactive)	0.324 (inactive)	-0.906 (inactive)	-0.75	-0.0136	-0.382	0.23	-0.766
O=C1C2C=CC(C(O)c3c(F)cccc3Cl)N(Nc3ccccc3)C2C(=O)N1c1ccccc1 (stereo not given)	0.422	-0.165 (inactive)	-0.48 (inactive)	0.0535 (inactive)	-0.0349 (inactive)	1.1	0.153	0.463	0.836	-0.104
N#Cc1ccc(NN2C(C(O)c3c(F)cccc3Cl)C=CC3C(=O)N(c4ccccc4)C(=O)C32)cc1 (stereo not given)	0.607	0.17 (inactive)	-1.11 (inactive)	0.622 (inactive)	0.201 (inactive)	1.35	0.419	0.513	1.35	0.585
C=CCOC(=O)[C@H]1[C@@H]2C(=O)O[C@@H](c3ccccc3)[C@@H](c3ccccc3)N2[C@@H](c2ccc(OCCOC(=O)[C@@H]3C[C@@H]4C(=O)N[C@@H](CCCCN(C)C)C(=O)N4[C@@H]3c3ccc(O)cc3)cc2)[C@]12C(=O)Nc1ccc(I)cc12	0.451	-0.135 (inactive)	-1.02 (inactive)	-0.935 (inactive)	1.04 (inactive)	0.218	0.0082	1.22	0.671	1.71
